# Measured values taken from PubChem BioAssay (NCI).
# The panel holds about 83,000 compounds, 20% with a hit somewhere; the sample as a whole holds those more often.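 Results are percent growth after 48 hours of single-concentration exposure. 100 means growth as in untreated cells, lower positive values show inhibition; negative values down to -100 show cell death.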 Calls of active or inactive are those of the source. Rule for the calls: active = growth percent below 10; inactive = the rest.
# System: SK-MEL-2 melanoma
# Assay: NCI-60 one-dose screen, 48 h (100 = growth as untreated, 0 = no growth, -100 = all killed)
# Conditions: 10 µM
row,Structure (SMILES),growth
1,Cc1ccc(/C=C/C(=O)c2ccc(NC(=O)CSc3nnc(-c4c[nH]c5ccccc45)n3-c3ccccc3)cc2)cc1,90.5% (inactive)
2,CCCn1c(O)c(N=Nc2nc(-c3cc4ccccc4oc3=O)cs2)c2cc(Br)ccc21,102% (inactive)
3,COc1ccc2[nH]c(=O)c(CSc3nccc(-c4ccc(Cl)cc4)n3)cc2c1,42.9% (inactive)
4,COc1cc(/C=C/C(=O)c2cc(OC)c(OC)c(OC)c2)ccc1Oc1nc(Nc2ccc(F)cc2)nc(N(C)C)n1,-49.4% (active)
5,c1ccc(C(=C(c2ccc(OCCN3CCCCC3)cc2)c2ccc(OCCN3CCCCC3)cc2)C2CCCC2)cc1,-90.2% (active)
6,Cc1ccc(/C=C(\C#N)n2nnc3c(F)cccc32)cc1,16.5% (inactive)
7,O=C1Nc2ccc(F)cc2/C1=C/c1cccc(OCc2ccccn2)c1,46.6% (inactive)
8,Cc1ccc(-c2cc(C(=O)N=Nc3c(O)[nH]c4ccc(Br)cc34)c3ccccc3n2)cc1,104% (inactive)
9,Cc1cc(C)nc(NS(=O)(=O)c2ccc(N/C(N)=N/c3nccc(-c4ccccc4)n3)cc2)n1,89.5% (inactive)
10,COc1ccc(NC(=O)Nc2ccc(OCC(=O)N=Nc3c(O)[nH]c4ccc([N+](=O)[O-])cc34)cc2)cc1,89.4% (inactive)
11,COc1ccc(-c2nc(Nc3ccccc3S(N)(=O)=O)c3ccccc3n2)cc1,110% (inactive)
12,CCCCCc1ccc(S(=O)(=O)N(C(C)=O)c2cc(-c3csc(N(C)C(C)=O)n3)ccc2N2CCN(C)CC2)cc1,35.1% (inactive)
13,NS(=O)(=O)c1ccc(N=Nc2c(O)n(CC(=O)Nc3ccccc3Br)c3ccccc23)cc1,1.95% (active)
14,CN(C)c1nc(NCCNS(=O)(=O)c2ccc(C(=O)/C=C/c3ccccc3)cc2)nc(Nc2ccc(F)cc2)n1,81% (inactive)
15,CC1=C2C(=C[C@@](C)(COCOCCCl)[C@@H]2O)C(=O)[C@](C)(O)C12CC2,-100% (active)
16,COC[C@@H](CC(C)C)N=C1NC(=O)/C(=C/c2ccc3ncoc3c2)N1,-75.8% (active)
17,CC1=C2C(=C[C@@](C)(CO)[C@@H]2O)/C(=N\N)[C@](C)(O)C12CC2,-100% (active)
18,CN1CCc2c(sc3ncnc(N/N=C/c4ccc5ccccc5c4)c23)C1,103% (inactive)
19,Cc1cccc(-c2nc(Nc3ccccc3C(=O)O)c3ccccc3n2)c1,66% (inactive)

row,Structure (SMILES),growth
1,COc1ccc2[nH]c(O)c(N=NC(=O)COc3ccc(NC(=O)Nc4ccc(Cl)cc4)cc3)c2c1,-8.16% (active)
2,CN1CCN(Cc2ccc(NC(=O)c3cncc(C#Cc4cnc5ccc(N[C@H]6CCOC6)nn45)c3)cc2C(F)(F)F)CC1,-94.3% (active)
3,N#Cc1c(Cl)nc(SCc2ccc(F)cc2)nc1-c1ccc(F)cc1,97.9% (inactive)
4,CONC[C@]1(C)C=C2C(=O)[C@](C)(O)C3(CC3)C(C)=C2[C@H]1O,-100% (active)
5,CCCCOc1ccc(Nc2nc3ccccc3nc2Nc2ccc(OCCCC)cc2)cc1,99.5% (inactive)
6,C=C1CCC2C3(C)COC(c4cccc(F)c4)OC3CCC2(C)C1CC(O)C1=CCOC1=O (configuration not stated),75.9% (inactive)
7,COc1ccc(/C=N/N=C(\C)c2ccc3c(c2)Nc2ccccc2S3)cc1O,48.5% (inactive)
8,O=S(=O)(Nc1ncccn1)c1ccc(-n2c(-c3ccc(Br)cc3)nc(-c3ccccc3)c2-c2ccccc2)cc1,56.8% (inactive)
9,C[C@H]1[C@H](C)CC[C@]2(COC(=O)CCC(=O)NCC#CCN3CCNCC3)CC[C@]3(C)C(=CC[C@@H]4[C@@]5(C)CCCNC(C)(C)[C@@H]5CC[C@]43C)[C@H]12,96.3% (inactive)
10,CN1CCN(Cc2ccc(C(=O)Nc3cccc(Nc4ccc5c(O)cccc5n4)c3)cc2C(F)(F)F)CC1,-75.9% (active)
11,CC(=O)Nc1ccc(-c2cn(-c3cccc(C(=O)Nc4cccc(OC(F)(F)F)c4)c3)nn2)cn1,95.4% (inactive)
12,CCOC(=O)C1=C(N)N(c2ccccc2)C2=C(C(=O)CC(C)(C)C2)C1c1ccccc1OC (configuration not stated),109% (inactive)
13,O=c1[nH]c2ccccc2cc1CSc1ccc(Nc2nccc(-c3ccc(C(F)(F)F)cc3)n2)cc1,85.4% (inactive)
14,COC(=O)C[C@](O)(CCCC(C)(C)O)C(=O)O[C@H]1C(OC)=C[C@@]23CCC(=O)N2CCc2cc4c(cc2[C@@H]13)OCO4,110% (inactive)
15,COc1ccc2[nH]c(O)c(N=NC(=O)c3cc(-c4ccc(C)cc4)nc4ccccc34)c2c1,111% (inactive)
16,COc1ccc(CN2[C@H](C(=O)NCc3ccc(C(=O)NO)cc3)Cc3c([nH]c4ccccc34)[C@H]2C2CC2)cc1,44.9% (inactive)
17,COc1ccc(C2N(c3ccc(Br)cc3)N=C(C(C)=O)N2[C@H]2[C@H](OC(C)=O)O[C@H](COC(C)=O)[C@@H](OC(C)=O)[C@@H]2OC(C)=O)cc1 (some centres not stated),77.9% (inactive)
18,CN(CCF)c1ccc(/C=C/C(=O)c2ccc(N)cc2O)cc1,93% (inactive)
